# Compounds with a hit are over-represented: about 3.8% of the library has one in this group of screens.
# tim10-1 inh = tim10-1 yeast growth inhibition. inhibition, % at 20 µM. actives 2.2% (n = 330,000). S. cerevisiae tim10-1 ts strain growth, BacTiter-Glo, 24 h;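 active means inhibition of at least 40%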;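 further: mutant grown at 25 °C; 0% = DMSO wells with yeast and 100% = wells holding no yeast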
# NLRP3 yeast inh = blocks the NALP3 inflammasome reconstituted in yeast. Yeast reconstituted NLRP3/ASC/caspase-1, beta-gal luminescence, 24 h. inhibition, % at 10 µM. actives 0.39% (n = 330,000);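 active means inhibition of 50% or more; inactive means inhibition below 50%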;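 further: plate controls were induced DMSO wells for no effect and uninduced yeast grown without galactose for full effect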
# TIM10 inh = growth inhibitors of TIM10 yeast strain | S. cerevisiae TIM10 strain growth, BacTiter-Glo luminescence, 24 h | inhibition, % at 10 µM | actives 1.4% (n = 330,000);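 active means inhibition of 40% or more at the single tested concentration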;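 further: wild-type TIM10 isogenic control strain grown at permissive 25 °C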
# tim23-1 inh = growth inhibitors of tim23-1 mutant yeast; AID 463212; inhibition, % at 20 µM; S. cerevisiae tim23-1 growth, BacTiter-Glo luminescence, 24 h; actives 1.3% (n = 330,000);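 active means growth inhibition of the mutant yeast at or above 50%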;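 further: temperature-sensitive mutant grown at 25 °C; plate controls were DMSO-treated mutant yeast for no effect and medium wells lacking yeast for full effect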
# Yeast superoxide = caloric restriction mimetics inhibiting age-related superoxide in yeast; S. cerevisiae aged cells, superoxide DHE fluorescence; hits give low values; superoxide response (% of plate mean), % at 10 µM; actives 0.18% (n = 330,000); AID 2690;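 active means superoxide response under a set limit, about three screen SD below normal, cut at about 65% in these data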;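 further: yeast aged for seven days with compound at 30 °C before DHE staining; 100% = average MFI of all compound-treated wells on the plate with controls excluded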
# TIM10 conf = confirmation of TIM10 yeast growth inhibitors; shares compounds with TIM10 inh; S. cerevisiae tim10 strain growth, BacTiter-Glo luminescence, 24 h; inhibition, % at 10 µM; actives 63% (n = 4,600);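 active means inhibition of yeast growth at or above a set limit in either of two replicates at 10 µM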;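 further: this counterscreen used the strain with wild-type TIM10; 0% = yeast with DMSO and 100% = medium wells lacking yeast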
# * marks the source's active call; other numbers are inactive results; x = no result shown.
SMILES,tim10-1 inh,NLRP3 yeast inh,TIM10 inh,tim23-1 inh,Yeast superoxide,TIM10 conf
Cc1cc(NC(=O)c2ccccc2)sc1C,38,39,52*,44,106,42*
COc1cc(NC(=O)c2ccc(N3CC4CC(C3)c3cccc(=O)n3C4)c(NC(=O)c3ccncc3)c2)cc(OC)c1OC (stereo unspecified),11,11,0,1,117,x
CCc1cccc(C)c1NC(=O)c1cc(C)oc1C,15,-4,1,15,109,x
O=C(COC(=O)c1cc(S(=O)(=O)N2CCOCC2)c(Cl)cc1Cl)c1ccc[nH]1,12,16,10,37,81,x
C=CCN=c1scc(-c2ccccc2)n1/N=C/c1ccccn1,28,20,48*,45,93,43*
Cc1ccc(C(=O)NC(=S)NCC2CCCO2)cc1Br (stereo unspecified),23,25,21,37,103,x
Cn1c(/C(C#N)=C/c2cccc(O)c2)nc2ccccc21,39,11,43*,42,103,36*
CCCCCC(=O)N1CCCC(c2nc(-c3ccc(OC)cc3)no2)C1 (stereo unspecified),35,5,34,28,88,x
Cc1ccc(NC(=O)CN(C)C(=O)CCC(=O)N2CCOCC2)cc1,-11,7,1,-5,99,x
CC(=O)N1CCN(c2ccnc3cc(Cl)ccc23)CC1,-7,-11,-6,-6,112,x
Cc1ccc(CNC(=O)c2cn(C3CCCCC3)c(=O)c3c2c2ccccc2n3C)o1,26,7,43*,26,104,-10
O=C(Nc1nc(-c2cccs2)cs1)c1cccc(S(=O)(=O)N2CCCCC2)c1,28,12,42*,31,97,31*
CC1CC(C)CN(S(=O)(=O)c2ccc(C(=O)NCc3ccco3)cc2)C1 (stereo unspecified),14,18,3,22,95,x
Cc1[nH]n(-c2ccccc2)c(=O)c1C(c1ccc(O)c([N+](=O)[O-])c1)c1c(C)[nH]n(-c2ccccc2)c1=O,32,-26,17,32,97,x
COc1ccc(C2=NN(C(=O)CCC(=O)O)C(c3ccc(Br)cc3)C2)cc1 (stereo unspecified),-13,10,44*,-1,103,7
S=C(Nc1cccc(Br)c1)c1ccccc1,38,38,43*,45,119,44*
Cn1c(=O)n(C)c2cc(/C=C(/C#N)C(=O)NCc3ccco3)ccc21,34,4,43*,21,119,37*
COCCn1c(N)c(N(Cc2ccccc2)C(=O)c2cc(=O)[nH]c3ccccc23)c(=O)[nH]c1=O,-9,10,41*,-7,90,-18
Cc1ccccc1Cn1c(Cc2ccccc2)nc2ccccc21,36,-52,42*,46,97,45*
COCCN1CCN(C(=O)c2ccc3c(c2)S(=O)(=O)c2ccccc2C3=O)CC1,3,6,11,8,92,x
CCN1C(=O)C(=Cc2cccc(OC)c2Oc2ccc([N+](=O)[O-])cc2[N+](=O)[O-])SC1=S,25,15,44*,42,128,6
Cc1ccc(-c2csc(N(CC3CCCO3)C(=O)c3ccco3)n2)cc1 (stereo unspecified),27,14,43*,5,105,42*
CCC1CCCCN1CCCNC(=O)c1ccc(CS(=O)(=O)Cc2ccc(Cl)cc2)o1 (stereo unspecified),7,12,-12,-8,102,x
CCN(CC)c1ccc(/C=N/NC(=S)NCc2ccccc2)cc1,34,12,44*,5,95,-1
CCn1ncc(Br)c1C(=O)Nc1ccc(C(=O)OC(C)C)cc1,18,18,44*,5,103,10
CC(C)NS(=O)(=O)c1ccc(NC(=O)C(C)OC(=O)CCCOc2ccccc2)cc1 (stereo unspecified),1,13,0,3,x,x
O=C1CSC(c2cn(-c3ccccc3)nc2-c2cc3ccccc3oc2=O)N1Cc1ccco1 (stereo unspecified),33,2,42*,27,98,8
Clc1c(CSc2nc3ccccc3o2)nc2ccccn12,12,35,43*,19,102,-26
COc1cc(OC)cc(C(=O)NCc2nc(-c3ccccc3)no2)c1,-2,23,91*,5,98,-23
